The full list was thinned out, with hits kept by preference.
Candida biofilm: kills Candida albicans biofilms. AID 834. C. albicans biofilm + clotrimazole, Alamar Blue. hit rate 0.14% among 85,000. inhibition, % at 6 µM;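 active = inhibition above 20%; inactive = inhibition below 20%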;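 note: preformed 24 hr biofilms exposed to compound for 48 hr; 0% = biofilm without compound and 100% = blank killed by clotrimazole plus chlorhexidine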
HePTP inhibitor: human HePTP phosphatase inhibition; P35236; recombinant HePTP phosphatase activity, OD absorbance; inhibition, % at 20 µM; hit rate 0.64% among 110,000; AID 521; in the data active = inhibition above about 50%;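 note: plate controls were vehicle for no effect and reference inhibitor for full effect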
hDAT+cocaine: modulates human dopamine transporter uptake under cocaine | B-score at 10 µM | Q01959 | hit rate 1.3% among 110,000 | LLC-PK1 hDAT cells, [14C]-dopamine uptake with cocaine IC80; actives deviate in either direction | AID 449768;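 active = Z score or B-score, a plate-position-corrected score, falls beyond the plate's 99.7% confidence bounds, in either direction; inactive = both scores lie inside the 99.7% bounds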;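 note: scored against the spread of the other compound wells on the same plate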
D1 allo mod: D1 dopamine receptor (human) allosteric modulation | P21728 | HEK293 D1, CRE-luciferase, dopamine EC30 potentiation; actives deviate in either direction | B-score at 10 µM | hit rate 5.9% among 58,000;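 active = luminescence count or its row- and column-corrected plate score outside the 99.7% band of the plate's sample wells, on either side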
PLAP activator: activators of human placental alkaline phosphatase. P05187. hit rate 1.2% among 96,000. purified PLAP enzyme, luminescent substrate read-out; stronger effect = higher value. activation fold at 20 µM; in the data active = activation fold above about 2
TNAP act DEA: human TNAP activation, intermediate phosphate acceptor; 64,000 tested, under 10 active; AID 813; activation factor at 20 µM; P05186; purified TNAP, CDP-star luminescence, 100 mM DEA, 30 min; stronger effect = higher value; scale: 0 levamisole-inhibited, 1 vehicle-only enzyme;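 active = activation factor of at least 2 at 20 µM, relative to controls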
Target sequence (P05186 whole entry, looked up): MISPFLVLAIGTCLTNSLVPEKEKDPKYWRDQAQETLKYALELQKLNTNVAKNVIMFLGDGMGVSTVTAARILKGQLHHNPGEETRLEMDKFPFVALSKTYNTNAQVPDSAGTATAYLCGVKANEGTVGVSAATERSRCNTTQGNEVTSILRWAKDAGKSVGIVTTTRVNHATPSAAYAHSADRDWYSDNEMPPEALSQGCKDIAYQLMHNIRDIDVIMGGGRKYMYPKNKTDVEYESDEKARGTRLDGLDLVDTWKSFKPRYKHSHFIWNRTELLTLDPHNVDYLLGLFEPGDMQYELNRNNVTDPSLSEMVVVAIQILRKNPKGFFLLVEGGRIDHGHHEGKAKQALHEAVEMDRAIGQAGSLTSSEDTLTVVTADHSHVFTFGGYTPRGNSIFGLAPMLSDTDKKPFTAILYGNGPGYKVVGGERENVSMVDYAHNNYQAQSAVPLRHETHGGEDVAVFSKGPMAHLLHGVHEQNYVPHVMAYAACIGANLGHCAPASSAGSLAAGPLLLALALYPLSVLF
D1 PAM confirm: D1 receptor (human) allosteric modulation, confirmed | HEK293 D1 CRE-luciferase, dopamine EC30 potentiation; stronger effect = higher value | shares compounds with D1 allo mod | hit rate 88% among 2,200 | AID 642 | luminescence at 10 µM;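 active = luminescence in either of two replicates above the same-plate mean plus 3 SD of the low-dose dopamine control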
D1 no dopamine: activates D1 CRE-luciferase signal without dopamine present | shares compounds with D1 allo mod | HEK293 D1 CRE-luciferase, luminescence, no dopamine; stronger effect = higher value | luminescence at 10 µM | hit rate 0.8% among 1,900 | AID 646; in the data active = luminescence above about 3900
Isoprot counter: counter-screen for D1 modulators: isoproterenol response in HEK293 cells; AID 647; shares compounds with D1 allo mod; hit rate 63% among 2,200; HEK293 D1 CRE-luciferase, isoproterenol EC30 counter-screen; stronger effect = higher value; luminescence at 10 µM;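 active = luminescence in either replicate above plate mean of wells with a partly effective reference agonist dose plus 3 SD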;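 note: isoproterenol raises cAMP through native beta-adrenoceptor Gs so signal bypasses D1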
* = called active by the depositor; x = no result given.

SMILES | Candida biofilm | HePTP inhibitor | hDAT+cocaine | D1 allo mod | PLAP activator | TNAP act DEA | D1 PAM confirm | D1 no dopamine | Isoprot counter
Nc1nnc(COc2ccc(Cl)cc2Cl)s1 | x | -12.4 | x | x | x | x | x | x | x
N#Cc1ccccc1Cn1c(-c2cscn2)nc2ccccc21 | -2.7 | 8.9 | 0.112 | 13.4* | 0.6 | 0.9 | 15376* | 1480 | 4728*
CCc1nc(N)nc2c1C(=O)CC(C)(C)C2 | -2.4 | -9.4 | -1.54 | 8.26* | 1 | 1 | 20244* | 1712 | 4008*
CCSC(C)CC1C/C(=N/O)c2c(CC)noc2C1 (stereo not drawn) | 3.6 | -4.1 | -0.542 | 5.31* | 0.8 | 1 | 8312* | 1736 | 2608
Cn1c(=O)cc(OCC(=O)NCCCN2CCN(c3ccccc3F)CC2)c2ccccc21 | 7.0 | -7.2 | -0.42 | 0.559 | 1.5 | 1 | x | x | x
N#Cc1nc(-c2ccccc2F)oc1NC1CCCCC1 | 0.3 | 1.4 | 0.385 | 9.74* | 1 | 0.8 | 18604* | 1740 | 4284*
Cc1nn(-c2ccccc2)c2c1/C(=N/O)CC(C)(C)C2 | 8.9 | 2.4 | x | 11.5* | 1 | 0.9 | 11596* | 1584 | 3788*
N#CCCSc1ncnc2c1oc1ccccc12 | -0.6 | -3.5 | -0.251 | 5.4* | 0.8 | 0.9 | 14144* | 1812 | 3796*
c1ccc(-c2oc3ncnc(NCCCn4ccnc4)c3c2-c2ccccc2)cc1 | 7.9 | 2.8 | 2.72* | 3.75* | 1.8 | 1.2 | 9476* | 1872 | 3872*
COc1ccc(C)cc1NC(=O)c1ccccc1I | x | -2.7 | x | x | x | x | x | x | x
CSc1ccc(S(=O)(=O)N(CC(=O)Nc2ccc(C)cc2)c2ccc(C)cc2)cc1 | x | -15.3 | x | x | x | x | x | x | x
Brc1ccccc1Cn1c(-c2cncs2)nc2ccccc21 | 8.4 | -5.0 | -0.188 | 10.2* | 0.8 | 1 | 19056* | 1708 | 4180*
CCOC(=O)c1c(NC(=O)C2CCCO2)sc(C(=O)N(CC)CC)c1C (stereo not drawn) | x | -3.1 | x | x | x | x | x | x | x
C=CCn1c(CSc2nc3ccccc3s2)n[nH]c1=S | 4.3 | 8.6 | 0.0666 | x | 1.2 | x | x | x | x
Cc1ccc(NC(=S)NC(=O)/C=C/c2ccco2)c(Br)c1 | x | 8.8 | x | x | x | x | x | x | x
CN(C)CCNc1oc(-c2ccccc2F)nc1C#N | 5.6 | 10.2 | -0.129 | 3.05 | 0.9 | 0.8 | x | x | x
CCc1ccc(C(=O)NCC2COc3ccccc3O2)o1 (stereo not drawn) | 1.7 | -0.5 | 1.19 | 3.65* | 1.5 | 0.9 | 7128 | 1732 | 2436
CCOC(=O)c1ccc(Oc2cc(C)nc(SC)n2)cc1 | -4.0 | 14.1 | 0.422 | 3.01* | 1.4 | 0.9 | 8484* | 1628 | 2796
COc1ccc(NC(=O)c2nc[nH]c2C(=O)Nc2ccc(OC)cc2)cc1 | x | -0.4 | x | x | x | x | x | x | x
CCOC(=O)c1sc2ccc(S(=O)(=O)N3CCCCC3)cc2c1N | -4.5 | 5.1 | -0.0403 | 1.45 | 0.9 | 0.9 | x | x | x
O=C(C1CCC1)N1CCc2cc(S(=O)(=O)N3CCN(c4ccccn4)CC3)ccc21 | 1.7 | 2.0 | 0.605 | 6.14* | 1.3 | 1 | 10104* | x | 3712*
Cc1noc(C)c1S(=O)(=O)NCCCN1CCN(Cc2ccccc2)CC1 | 8.8 | -3.4 | -0.902 | 0.18 | 1.1 | 0.9 | x | x | x
COc1ccc(-c2noc(CSc3ccccc3)n2)cc1OC | 6.1 | 1.5 | 2.12 | 9.38* | 0.9 | 1 | 8800* | 1600 | 3028*
CC1(C)CC(=O)C(CCC(=O)c2ccccc2)C(C)(C)N1 (stereo not drawn) | 4.1 | -16.2 | 0.0989 | 4.67* | 1 | 1.1 | 4348 | 1672 | 2280
Cc1cc(S(N)(=O)=O)ccc1NC(=O)c1sc2ccccc2c1Cl | x | -5.6 | x | x | x | x | x | x | x
SMILES | Candida biofilm | HePTP inhibitor | hDAT+cocaine | D1 allo mod | PLAP activator | TNAP act DEA | D1 PAM confirm | D1 no dopamine | Isoprot counter
COc1ccc(CSc2nnnn2Cc2ccccc2)cc1OC | 2.4 | 3.3 | 1.02 | 3.64* | 1.7 | 0.9 | 15068* | 1692 | 4432*
Clc1ccc(/C=N/Nc2nc(N3CCOCC3)nc(N3CCOCC3)n2)cc1 | x | 6.8 | x | x | x | x | x | x | x
COC(=O)c1ccccc1NC(=S)NC(=O)c1ccc(Cl)cc1 | x | -5.9 | x | x | x | x | x | x | x
O=C(CCc1nc(-c2ccccc2F)no1)Nc1ccc(Oc2ccccc2)cc1 | 2.2 | 5.4 | -0.544 | 8.64* | 0.9 | 0.9 | 4944 | 1544 | 2592
CC(=O)NC(c1ccc2c(c1)OCO2)c1ccc2cccnc2c1O (stereo not drawn) | x | -1.8 | x | x | x | x | x | x | x
CC(=O)Nc1ccc(OCC(O)CN2CCN(c3ccc(Cl)cc3)CC2)cc1 (stereo not drawn) | 8.3 | x | 0.38 | x | x | x | x | x | x
COc1ccc(OC)c(C2/C(=C(/O)c3ccccc3)C(=O)C(=O)N2c2cccc([N+](=O)[O-])c2)c1 (stereo not drawn) | x | -2.6 | x | x | x | x | x | x | x
CCOC(=O)NCCc1ccc(OC)cc1 | -5.9 | -9.1 | -0.681 | 3.75* | 0.9 | 1 | 8468* | 1752 | 2664
c1ccc(-c2csc3ncn4nnnc4c23)cc1 | 7.7 | 7.7 | 0.797 | 10.9* | 1.1 | 1 | 12968* | 1552 | 3720*
COc1ccc(-c2nnc(SCc3ccccc3F)o2)cc1OC | 1.2 | 5.5 | -1.01 | 11.7* | 0.9 | 0.9 | 22288* | 1720 | 4708*
CCN(CC)CCOCCOc1ccc(Cl)cc1Cl | x | 5.5 | x | x | x | x | x | x | x
Cn1nc(-c2ccccc2F)c2cc(C(=O)Nc3ccc4c(c3)OCCO4)sc21 | 0.6 | x | -3.69 | x | 1.6 | x | x | x | x
Cc1ccccc1-n1nc2c(c1NC(=O)c1c(-c3ccccc3Cl)noc1C)CSC2 | 4.7 | 1.8 | 0.00188 | -0.965 | 1.2 | 0.9 | x | x | x
O=C(NC(C(=O)NC1CCCCC1)C12CC3CC(CC(C3)C1)C2)c1ccccc1 (stereo not drawn) | x | 1.6 | x | x | x | x | x | x | x
CCOc1nc(NCc2ccco2)nc(Nc2ccc(OC)cc2)n1 | 2.4 | 10.6 | 0.603 | 4.46* | 0.8 | 0.9 | 10436* | 1588 | 3888*
Cn1c(=O)c2cc(S(=O)(=O)NC(C(=O)NCc3cccnc3)c3ccccc3)ccc2n(C)c1=O (stereo not drawn) | 4.3 | 0.8 | -0.119 | -0.974 | 1 | 1 | x | x | x

Compound activity deposited in PubChem BioAssay by several laboratories.
